From PubChem BioAssay (EPA / NIEHS) come the findings set out here.

Active and inactive are the calls of the source. Rule for the calls: active = hit-call score of the fitted dose curve at least 0.9, where 1 is the maximum; inactive = score below 0.9.

Read-out in experiment [1]: Monokine induced gamma interferon (MIG), CXCL9 (gene 4283)
Put plainly: BSK_hDFCGF_MIG: BioMAP Diversity Plus: hDFCGF Assay for Monokine induced gamma interferon (MIG) Biomarker Activity (AID 2283063). The following applies: primary human foreskin fibroblasts; actives raise or lower the signal. The method in brief:
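Human primary foreskin fibroblasts in the hDFCGF system, exposed to test chemical for 24 h; MIG measured by ELISA. Bidirectional curve fitting against DMSO negative control as activity baseline.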

Read-out in experiment [2]: Vascular cell adhesion molecule 1 (VCAM1), VCAM1 (gene 7412)
Put plainly: BSK_hDFCGF_VCAM1: BioMAP Diversity Plus: hDFCGF Assay for Vascular cell adhesion molecule 1 (VCAM1) Biomarker Activity (AID 2283065).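 For AC50: VCAM-1 protein level quantified by ELISA after 24 h chemical exposure.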 The following applies: primary human foreskin fibroblasts; actives raise or lower the signal. The method in brief: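 ELISA readout of VCAM-1 on human dermal fibroblast primary cultures, 24 h after chemical exposure. Gain or loss of signal fitted in both directions against DMSO baseline.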

Read-out in experiment [3]: Plasminogen activator inhibitor-1 (PAI1), SERPINE1 (gene 5054)
Put plainly: BSK_hDFCGF_PAI1: BioMAP Diversity Plus: hDFCGF Assay for Plasminogen activator inhibitor-1 (PAI1) Biomarker Activity (AID 2283066). The following applies: primary human foreskin fibroblasts; actives raise or lower the signal. A digest of the protocol: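 Fibroblasts from human foreskin were treated with test chemical. After 24 h, PAI-1 was measured by ELISA. Activity was fitted in both directions relative to DMSO.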

Read-out in experiment [4]: Intercellular Adhesion Molecule 1 (ICAM1), ICAM1 (gene 3383)
Put plainly: BSK_KF3CT_ICAM1: BioMAP Diversity Plus: KF3CT Assay for Intercellular Adhesion Molecule 1 (ICAM1) Biomarker Activity (AID 2283067). The following applies: primary human keratinocytes with fibroblasts; actives raise or lower the signal. A digest of the protocol:
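Cell-surface ICAM-1 was measured by ELISA 24 h after dosing primary human skin keratinocytes co-cultured with fibroblasts. Parallel SRB staining tracked overt cytotoxicity. Gain or loss of signal was fitted relative to DMSO.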

Read-out in experiment [5]: Interferon-gamma inducible Protein 10 (IP10), CXCL10 (gene 3627)
The experiment is described as follows: BSK_KF3CT_IP10: BioMAP Diversity Plus: KF3CT Assay for Interferon-gamma inducible Protein 10 (IP10) Biomarker Activity (AID 2283068). The conditions noted are these: primary human keratinocytes with fibroblasts; actives raise or lower the signal. The method in brief: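 Signal is secreted/surface IP-10 by ELISA in a human primary skin co-culture of keratinocytes and foreskin fibroblasts, taken 24 h post-dosing; DMSO served as negative control.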

A short description of experiment [6]: BSK_KF3CT_SRB: Viability Assessment in the BioMAP Diversity Plus: KF3CT Assay (AID 2283069).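 Note: read 24 h after compound addition.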 The conditions noted are these: primary human keratinocytes with fibroblasts. A digest of the protocol: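 Overt cytotoxicity is assessed as total protein by sulforhodamine B staining in parallel human skin co-cultures at 24 h after dosing. DMSO serves as negative control and baseline.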

Read-out in experiment [7]: Interleukin-1 alpha (IL1a), IL1A (gene 3552)
Put plainly: BSK_KF3CT_IL1a: BioMAP Diversity Plus: KF3CT Assay for Interleukin-1 alpha (IL1a) Biomarker Activity (AID 2283070). The conditions noted are these: primary human keratinocytes with fibroblasts; actives raise or lower the signal. A digest of the protocol:
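Readout is IL-1a level by ELISA, compared bidirectionally with DMSO as baseline. Cells: human keratinocytes co-cultured with foreskin fibroblasts, harvested 24 h post-dose.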

Read-out in experiment [8]: TIMP metallopeptidase inhibitor 2 (TIMP2), TIMP2 (gene 7077)
The experiment is described as follows: BSK_KF3CT_TIMP2: BioMAP Diversity Plus: KF3CT Assay for TIMP metallopeptidase inhibitor 2 (TIMP2) Biomarker Activity (AID 2283071). The conditions noted are these: primary human keratinocytes with fibroblasts; actives raise or lower the signal. A digest of the protocol:
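Chemicals were dosed onto human skin primary co-cultures of keratinocytes and foreskin fibroblasts, and TIMP-2 was measured by ELISA after 24 hours. Activity in either direction was fitted relative to DMSO.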

Read-out in experiment [9]: Transforming growth factor beta 1 (TGFb1), TGFB1 (gene 7040)
The experiment is described as follows: BSK_KF3CT_TGFb1: BioMAP Diversity Plus: KF3CT Assay for Transforming growth factor beta 1 (TGFb1) Biomarker Activity (AID 2283072). The conditions noted are these: primary human keratinocytes with fibroblasts; actives raise or lower the signal. A digest of the protocol: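 KF3CT co-culture (keratinocytes + fibroblasts), 24 h exposure → TGF-b1 ELISA → bidirectional fit, DMSO = baseline. Parallel SRB total-protein staining (0.1% SRB, 10% TCA fixation, 560 nm) for cytotoxicity.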

Read-out in experiment [10]: C-C motif chemokine 2 (Homo sapiens) (UniProt P13500)
The experiment is described as follows: BSK_KF3CT_MCP1: BioMAP Diversity Plus: KF3CT Assay for Monocyte Chemoattractant Protein 1 (MCP1/CCL2) Biomarker Activity (AID 2283073). The conditions noted are these: primary human keratinocytes with fibroblasts; actives raise or lower the signal. The method in brief: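 ELISA read-out of MCP-1, 24 h post-dose, in primary human skin keratinocytes co-cultured with fibroblasts. Parallel SRB staining monitors cytotoxicity; changes fitted both directions relative to DMSO.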

Read-out in experiment [11]: Matrix Metallopeptidase 9 (MMP9), MMP9 (gene 4318)
Put plainly: BSK_KF3CT_MMP9: BioMAP Diversity Plus: KF3CT Assay for Matrix Metallopeptidase 9 (MMP9) Biomarker Activity (AID 2283074).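 For AC50: MMP9 protein level quantified by ELISA in the co-culture.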 The following applies: primary human keratinocytes with fibroblasts; actives raise or lower the signal. The method in brief:
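Values come from bidirectional fitting relative to DMSO of MMP-9 levels, which were measured by ELISA. Measurements were taken 24 h after chemical dosing of a keratinocyte and foreskin fibroblast co-culture.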

Read-out in experiment [12]: urokinase plasminogen activator (uPA), PLAU (gene 5328)
Put plainly: BSK_KF3CT_uPA: BioMAP Diversity Plus: KF3CT Assay for urokinase plasminogen activator (uPA) Biomarker Activity (AID 2283075). The conditions noted are these: primary human keratinocytes with fibroblasts; actives raise or lower the signal. A digest of the protocol: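 Values derive from bidirectional fitting against DMSO controls. Keratinocyte/foreskin fibroblast co-cultures received chemical; 24 h later uPA was detected by ELISA, with SRB total-protein staining in parallel wells for overt cytotoxicity.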

Read-out in the next experiment: CD40, CD40 (gene 958)
The experiment is described as follows: BSK_LPS_CD40: BioMAP Diversity Plus: LPS Assay for CD40 Biomarker Activity (AID 2283076). The conditions noted are these: primary human HUVEC with PBMC; actives raise or lower the signal. The method in brief: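 In the LPS system of human endothelial cells with peripheral blood mononuclear cells, CD40 levels were read by ELISA 24 h post-treatment. Signal changes in either direction were fitted against the DMSO baseline, with parallel SRB protein staining.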

Read-out in experiment [13]: E-selectin (Homo sapiens) (UniProt P16581)
Put plainly: BSK_LPS_Eselectin: BioMAP Diversity Plus: LPS Assay for Eselectin Biomarker Activity (AID 2283077). The following applies: primary human HUVEC with PBMC; actives raise or lower the signal. A digest of the protocol: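 E-selectin ELISA on LPS-stimulated endothelial cell/PBMC co-cultures, read 24 h post-treatment; gains and losses fitted against DMSO. Parallel SRB staining (0.1% SRB after 10% TCA fixation, 560 nm) flags overt cytotoxicity.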

Read-out in experiment [14]: Interleukin-8 (IL8), CXCL8 (gene 3576)
Put plainly: BSK_LPS_IL8: BioMAP Diversity Plus: LPS Assay for Interleukin-8 (IL8) Biomarker Activity (AID 2283078). The following applies: primary human HUVEC with PBMC; actives raise or lower the signal. A digest of the protocol: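 ELISA read-out of IL-8 after 24 h chemical treatment of LPS-activated endothelial/PBMC human primary co-cultures. Changes either up or down relative to DMSO; overt cytotoxicity checked by sulforhodamine B staining in parallel wells.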

A short description of experiment [15]: BSK_LPS_SRB: Viability Assessment in the BioMAP Diversity Plus: LPS Assay (AID 2283079).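 Note: total protein by sulforhodamine B absorbance as a cytotoxicity measure; measured one day after compound addition.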 The following applies: primary human HUVEC with PBMC. The method in brief:
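SRB viability endpoint: cells fixed with 10% TCA, stained with 0.1% SRB, read at 560 nm, 24 h post-dose. HUVEC/PBMC co-culture; signal change in either direction scored relative to DMSO.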

Read-out in experiment [16]: Interleukin-1 alpha (IL1a), IL1A (gene 3552)
The experiment is described as follows: BSK_LPS_IL1a: BioMAP Diversity Plus: LPS Assay for Interleukin-1 alpha (IL1a) Biomarker Activity (AID 2283080). The conditions noted are these: primary human HUVEC with PBMC; actives raise or lower the signal. The method in brief:
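Readout is IL-1a level by ELISA, 24 h post-dose, fitted as gain or loss relative to DMSO. System: LPS-activated human primary co-culture of vascular endothelium and peripheral blood mononuclear cells, with parallel SRB total-protein cytotoxicity.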

Read-out in experiment [17]: Monocyte Chemoattractant Protein-1 (MCP1), CCL2 (gene 6347)
The experiment is described as follows: BSK_LPS_MCP1: BioMAP Diversity Plus: LPS Assay for Monocyte Chemoattractant Protein-1 (MCP1) Biomarker Activity (AID 2283081).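 For AC50: secreted MCP-1 protein quantified by ELISA in culture supernatant.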 The conditions noted are these: primary human HUVEC with PBMC; actives raise or lower the signal. A digest of the protocol:
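Secreted MCP-1 read by ELISA at 24 h post-dosing in an LPS-activated co-culture of endothelial cells with peripheral blood mononuclear cells. Fits run in both directions, DMSO as baseline; parallel SRB staining tracks overt cytotoxicity.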

A short description of experiment [18]: BSK_LPS_PGE2: BioMAP Diversity Plus: LPS Assay for Prostaglandin E2 (PGE2) Biomarker Activity (AID 2283082). The conditions noted are these: primary human HUVEC with PBMC; actives raise or lower the signal. A digest of the protocol: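 Compounds were added to the LPS co-culture of endothelium and PBMC, and PGE2 was measured by ELISA after 24 h. Responses in either direction were fitted with DMSO as baseline.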

Chain of E-selectin (Homo sapiens) (P16581 whole entry, looked up): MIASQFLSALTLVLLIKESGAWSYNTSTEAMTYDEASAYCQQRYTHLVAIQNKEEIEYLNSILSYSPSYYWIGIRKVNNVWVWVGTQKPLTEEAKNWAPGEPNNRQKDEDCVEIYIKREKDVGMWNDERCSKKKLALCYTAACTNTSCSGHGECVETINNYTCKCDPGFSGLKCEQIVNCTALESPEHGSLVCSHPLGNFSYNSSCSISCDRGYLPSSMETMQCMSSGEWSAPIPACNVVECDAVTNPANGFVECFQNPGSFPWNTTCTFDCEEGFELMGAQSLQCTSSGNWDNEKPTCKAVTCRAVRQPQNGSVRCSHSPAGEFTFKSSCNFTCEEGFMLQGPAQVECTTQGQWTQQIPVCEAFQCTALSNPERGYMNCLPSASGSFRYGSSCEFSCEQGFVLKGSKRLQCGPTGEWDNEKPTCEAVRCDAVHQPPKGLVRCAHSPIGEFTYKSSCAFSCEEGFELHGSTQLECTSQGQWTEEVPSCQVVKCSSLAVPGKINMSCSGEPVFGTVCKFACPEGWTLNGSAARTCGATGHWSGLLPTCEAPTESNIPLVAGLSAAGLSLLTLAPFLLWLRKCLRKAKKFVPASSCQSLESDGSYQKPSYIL

Regarding `CCC(C)(C#N)N=NC(C)(C#N)CC` (centres undefined), the result in experiment [1], in experiment [2], in experiment [4], in experiment [5], in experiment [6] and in [7] was inactive. For the same compound, the outcome in [8] was “inactive”; in experiment [9], “inactive”; in [10] it was “inactive”; in [11], “inactive”; in [12], “inactive”; with CD40, CD40 (gene 958), “inactive”. In addition, the outcome in experiment [13], in experiment [14], in [15], in [16], in experiment [17] and in experiment [18] was inactive. Moreover, the half-maximal activity concentration (AC50) in [3] was 0.016 µM (active).
Regarding `O=c1oc2ccccc2c(O)c1C(CC(O)c1ccc(-c2ccc(Br)cc2)cc1)c1ccccc1` (centres undefined), the concentration at half-maximal activity (AC50) in experiment [1] is 11.2 µM (active); in experiment [2], 5.3 µM (active); in experiment [3], 5.32 µM (active); in experiment [4], 5.92 µM (active); in [5] it was 8.62 µM (active); in experiment [6], 4.99 µM (active). Further, the AC50 is 5.57 µM (active) in experiment [7]; 5.28 µM (active) in experiment [8]; 5.23 µM (active) in [9]; 10 µM (active) in [10]; 19.1 µM (active) in experiment [11]; 5.28 µM (active) in experiment [12]. The AC50 with CD40, CD40 (gene 958) was 13 µM (active); in experiment [13], 14.3 µM (active); in experiment [14], 0.0502 µM (active); in experiment [15], 12.4 µM (active); in [17], 19.1 µM (active). Besides, the result in experiment [16] and in experiment [18] was inactive.
`OCCN(CCO)CCO`: the result in experiment [1], in experiment [2], in [3], in experiment [4], in [5] and in [6] was inactive. For the same compound, the outcome in experiment [7] is “inactive”; in experiment [8], “inactive”; in experiment [9], “inactive”; in [11] it was “inactive”; in experiment [12] it was “inactive”; in the experiment with CD40, CD40 (gene 958) it was “inactive”. Moreover, the result in [13], in experiment [14], in [15], in experiment [16], in [17] and in experiment [18] was inactive.
On to `O=S(=O)(C(Cl)(Cl)Cl)C(Cl)(Cl)Cl`, for which the AC50 in experiment [1] was 2.36 µM (active); in experiment [2], 2.02 µM (active); in experiment [3] it was 1.11 µM (active); in experiment [4], 2.15 µM (active); in [5], 2.99 µM (active); in [6] it was 2.48 µM (active). Also, the concentration at half-maximal activity (AC50) in [7] was 1.67 µM (active); in experiment [8] it was 2.25 µM (active); in experiment [11], 2.22 µM (active); in [12], 3.52 µM (active); in the experiment with CD40, CD40 (gene 958), 1.51 µM (active); in experiment [13], 2.4 µM (active). In addition, the AC50 in experiment [14] was 2.88 µM (active); in experiment [15], 5.31 µM (active); in experiment [16], 1.6 µM (active); in [17] it was 4.15 µM (active). Besides, the result in experiment [9] and in experiment [18] was inactive.
